Results on eleven molecules are retold here after ChEMBL document CHEMBL3988442, “University of Dundee, Small-Polar-MMV Screening Library” (2021).

For some of these results: Measured potencies and affinities stand elsewhere.

Holding throughout (design): scale not given: direction of the effect not stated beside the values
Assay [1] concerns the target Protein translocase subunit SecA (Escherichia coli (strain K12)) (UniProt P10408). As to the kind of experiment: Assay to Identify E. coli SecA ATPase Inhibitors. Format: functional. Particulars: 30 µM.
The target of assay [2] is T1, Ubiquitin-activating enzyme e1, putative (Leishmania donovani (strain BPK282A1)) (UniProt E9BSI1).
T1 sequence (whole entry): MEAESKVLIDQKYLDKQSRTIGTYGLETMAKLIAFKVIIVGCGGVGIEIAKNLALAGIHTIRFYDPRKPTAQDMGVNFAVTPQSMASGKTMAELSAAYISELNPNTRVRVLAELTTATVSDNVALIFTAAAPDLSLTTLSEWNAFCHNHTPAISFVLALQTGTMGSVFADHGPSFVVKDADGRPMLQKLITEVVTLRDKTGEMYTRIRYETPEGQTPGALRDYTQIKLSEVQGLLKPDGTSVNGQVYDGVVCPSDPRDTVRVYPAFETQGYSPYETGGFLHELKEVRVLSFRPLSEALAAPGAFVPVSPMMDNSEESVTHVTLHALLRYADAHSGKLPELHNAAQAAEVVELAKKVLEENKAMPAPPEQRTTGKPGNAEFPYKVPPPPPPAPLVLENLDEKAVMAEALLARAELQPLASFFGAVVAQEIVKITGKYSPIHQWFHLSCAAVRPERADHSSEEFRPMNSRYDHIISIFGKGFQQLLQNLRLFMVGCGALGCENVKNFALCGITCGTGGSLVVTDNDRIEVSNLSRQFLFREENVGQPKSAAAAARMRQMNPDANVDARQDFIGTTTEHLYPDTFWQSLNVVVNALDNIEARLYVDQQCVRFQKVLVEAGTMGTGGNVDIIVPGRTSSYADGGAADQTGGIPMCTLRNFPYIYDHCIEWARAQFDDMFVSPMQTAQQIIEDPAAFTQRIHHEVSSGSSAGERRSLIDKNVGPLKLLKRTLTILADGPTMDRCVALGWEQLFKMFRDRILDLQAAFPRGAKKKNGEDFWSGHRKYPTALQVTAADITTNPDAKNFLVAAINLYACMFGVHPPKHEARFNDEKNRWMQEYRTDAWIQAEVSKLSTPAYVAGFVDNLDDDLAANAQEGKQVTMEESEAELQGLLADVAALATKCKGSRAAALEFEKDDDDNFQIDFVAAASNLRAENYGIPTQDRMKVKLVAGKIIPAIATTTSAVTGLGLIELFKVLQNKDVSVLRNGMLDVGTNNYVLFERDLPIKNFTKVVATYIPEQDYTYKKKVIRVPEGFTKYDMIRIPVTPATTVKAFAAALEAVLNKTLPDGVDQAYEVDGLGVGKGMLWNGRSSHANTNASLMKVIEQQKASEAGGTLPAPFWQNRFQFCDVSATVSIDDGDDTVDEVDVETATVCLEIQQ
As to the kind of experiment: Leishmania donovani Ubiquitin Activating Enzyme (LdE1). It counts as functional. Particulars: 30 µM.

Assay [3] addresses AMP-activated protein kinase, AMPK (Homo sapiens) (UniProt P54646+O43741+P54619+Q9UGJ0+Q9Y478+Q13131+Q9UGI9). As to the kind of experiment: AMP-dependent Kinase enzyme assay. An in vitro enzyme assay that detects ADP turnover that is directly proportional to AMPK activity. This uses naive AMPK that is activated during the assay with MK-8722. Format: functional. Particulars: 30 µM.

For assay [4], the target named is Sialic acid-binding Ig-like lectin 9 (Homo sapiens) (UniProt Q9Y336). As to the kind of experiment: Hs-Siglec9 ALPHAscreen SOP 20170721. Particulars: 10 µM.
The next assay deals with Trypanosoma cruzi. As to the kind of experiment: Trypanosoma cruzi phosphomannomutase and mannose-1-phosphate guanylyltransferase assay. Format: functional. The following applies: 10 µM.
The target of assay [5] is T2, Arginase-2, mitochondrial (Homo sapiens) (UniProt P78540).
T2 sequence (whole entry): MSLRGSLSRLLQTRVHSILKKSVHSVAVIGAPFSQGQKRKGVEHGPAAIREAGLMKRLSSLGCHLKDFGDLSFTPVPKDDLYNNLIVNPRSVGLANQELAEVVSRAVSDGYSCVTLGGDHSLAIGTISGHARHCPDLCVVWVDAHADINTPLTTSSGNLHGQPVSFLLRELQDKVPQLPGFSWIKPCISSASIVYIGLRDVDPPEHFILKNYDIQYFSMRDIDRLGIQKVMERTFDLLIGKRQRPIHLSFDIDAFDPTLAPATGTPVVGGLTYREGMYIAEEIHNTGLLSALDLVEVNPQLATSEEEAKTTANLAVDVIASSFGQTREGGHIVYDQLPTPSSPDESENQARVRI
As to the kind of experiment: in vitro enzyme assay to detect the production of urea directly proportional to the activity of Arginase II. Further: in the data most compounds retested in dose-response had high values. Format: functional. Particulars: 33.3 µM.

The target of assay [6] is T3, Proteasome subunit beta (Trypanosoma cruzi) (UniProt O96673).
T3 sequence (whole entry): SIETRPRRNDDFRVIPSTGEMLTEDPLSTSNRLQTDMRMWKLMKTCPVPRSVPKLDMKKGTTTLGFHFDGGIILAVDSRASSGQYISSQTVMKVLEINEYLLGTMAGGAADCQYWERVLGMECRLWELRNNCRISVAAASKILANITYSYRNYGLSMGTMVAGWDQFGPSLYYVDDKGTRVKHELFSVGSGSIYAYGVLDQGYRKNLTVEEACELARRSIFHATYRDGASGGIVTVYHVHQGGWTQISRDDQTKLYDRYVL
As to the kind of experiment: Trypanosoma cruzi proteasome chymotrypsin-like activity (TcProtChymo) assay. Further: in the data most compounds retested in dose-response had high values. Format: functional. Particulars: 9.37 µM.

Another assay is filed under the species Homo sapiens. As to the kind of experiment: To identify inhibition of the IFN signalling (Jak-Stat) pathway via expression of an eGFP reporter gene under the control of an IFN-stimulated response element (ISRE) containing MxA promoter. Format: functional. The following applies: 30 µM. A general note: A reporter such as luciferase makes a cellular process visible.

In assay [7] the target is T4, Tyrosyl-tRNA synthetase, putative (Trypanosoma cruzi (strain CL Brener)) (UniProt Q4DSP6).
T4 sequence (whole entry): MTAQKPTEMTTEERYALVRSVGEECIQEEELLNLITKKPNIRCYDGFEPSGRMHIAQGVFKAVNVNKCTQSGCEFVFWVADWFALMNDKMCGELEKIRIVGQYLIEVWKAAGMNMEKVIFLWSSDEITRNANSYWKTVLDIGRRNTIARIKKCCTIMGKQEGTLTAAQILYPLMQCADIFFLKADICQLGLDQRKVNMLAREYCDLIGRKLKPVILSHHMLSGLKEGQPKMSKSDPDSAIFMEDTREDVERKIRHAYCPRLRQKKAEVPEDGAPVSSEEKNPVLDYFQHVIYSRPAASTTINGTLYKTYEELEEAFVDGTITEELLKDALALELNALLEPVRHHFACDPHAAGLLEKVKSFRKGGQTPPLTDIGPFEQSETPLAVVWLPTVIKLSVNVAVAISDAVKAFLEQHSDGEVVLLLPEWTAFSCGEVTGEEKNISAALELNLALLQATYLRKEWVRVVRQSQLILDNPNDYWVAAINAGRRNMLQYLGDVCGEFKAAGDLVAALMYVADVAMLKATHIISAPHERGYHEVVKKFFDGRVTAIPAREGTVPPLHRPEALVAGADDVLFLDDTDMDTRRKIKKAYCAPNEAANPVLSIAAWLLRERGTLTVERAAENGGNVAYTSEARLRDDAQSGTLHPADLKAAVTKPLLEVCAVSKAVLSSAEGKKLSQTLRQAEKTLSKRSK
As to the kind of experiment: Trypanosoma cruzi tyrosyl tRNA synthetase (TcYRS) _High Tyrosine SOP. Further: in the data most compounds retested in dose-response had high values. It counts as functional. Particulars: 30 µM.

Assay [8] has as its target T4, Tyrosyl-tRNA synthetase, putative (Trypanosoma cruzi (strain CL Brener)). As to the kind of experiment: Trypanosoma cruzi tyrosyl tRNA synthetase (TcYRS) SOP. It counts as functional. The following applies: 30 µM.
Assay [9] has as its target Chromo domain-containing protein 1 (Saccharomyces cerevisiae (strain ATCC 204508 / S288c) (Baker's yeast)) (UniProt P32657). As to the kind of experiment: ScCHD-1 Enzyme Inhibition Assay. Further: in the data most compounds retested in dose-response had high values. It counts as functional. The following applies: 30 µM.

Sequence of Protein translocase subunit SecA (Escherichia coli (strain K12)) (P10408 whole entry): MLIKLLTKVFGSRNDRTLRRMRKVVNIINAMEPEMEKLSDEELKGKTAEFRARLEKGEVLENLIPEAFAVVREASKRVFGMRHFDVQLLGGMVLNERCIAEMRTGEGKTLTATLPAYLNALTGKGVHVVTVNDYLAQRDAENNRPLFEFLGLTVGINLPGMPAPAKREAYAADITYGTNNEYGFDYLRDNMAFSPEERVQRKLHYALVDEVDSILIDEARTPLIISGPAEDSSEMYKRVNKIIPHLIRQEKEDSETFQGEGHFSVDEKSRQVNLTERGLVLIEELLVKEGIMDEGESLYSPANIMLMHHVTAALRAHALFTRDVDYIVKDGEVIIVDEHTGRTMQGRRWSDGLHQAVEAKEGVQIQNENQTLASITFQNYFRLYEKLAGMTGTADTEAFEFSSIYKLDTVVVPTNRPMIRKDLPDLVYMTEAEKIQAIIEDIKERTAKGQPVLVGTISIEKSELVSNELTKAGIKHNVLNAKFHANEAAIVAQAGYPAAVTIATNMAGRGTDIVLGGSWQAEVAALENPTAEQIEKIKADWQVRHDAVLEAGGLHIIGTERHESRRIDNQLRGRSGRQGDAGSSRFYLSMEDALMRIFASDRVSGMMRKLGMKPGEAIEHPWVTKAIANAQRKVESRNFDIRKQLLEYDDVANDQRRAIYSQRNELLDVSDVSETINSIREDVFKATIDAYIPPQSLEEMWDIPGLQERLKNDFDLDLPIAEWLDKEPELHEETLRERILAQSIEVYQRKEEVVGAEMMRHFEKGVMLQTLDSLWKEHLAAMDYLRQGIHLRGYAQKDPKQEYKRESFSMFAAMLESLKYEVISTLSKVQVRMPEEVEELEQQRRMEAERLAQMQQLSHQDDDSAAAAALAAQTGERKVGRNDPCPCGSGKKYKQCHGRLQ
Sequence of Chromo domain-containing protein 1 (Saccharomyces cerevisiae (strain ATCC 204508 / S288c) (Baker's yeast)) (P32657 whole entry, the tested form may be a part): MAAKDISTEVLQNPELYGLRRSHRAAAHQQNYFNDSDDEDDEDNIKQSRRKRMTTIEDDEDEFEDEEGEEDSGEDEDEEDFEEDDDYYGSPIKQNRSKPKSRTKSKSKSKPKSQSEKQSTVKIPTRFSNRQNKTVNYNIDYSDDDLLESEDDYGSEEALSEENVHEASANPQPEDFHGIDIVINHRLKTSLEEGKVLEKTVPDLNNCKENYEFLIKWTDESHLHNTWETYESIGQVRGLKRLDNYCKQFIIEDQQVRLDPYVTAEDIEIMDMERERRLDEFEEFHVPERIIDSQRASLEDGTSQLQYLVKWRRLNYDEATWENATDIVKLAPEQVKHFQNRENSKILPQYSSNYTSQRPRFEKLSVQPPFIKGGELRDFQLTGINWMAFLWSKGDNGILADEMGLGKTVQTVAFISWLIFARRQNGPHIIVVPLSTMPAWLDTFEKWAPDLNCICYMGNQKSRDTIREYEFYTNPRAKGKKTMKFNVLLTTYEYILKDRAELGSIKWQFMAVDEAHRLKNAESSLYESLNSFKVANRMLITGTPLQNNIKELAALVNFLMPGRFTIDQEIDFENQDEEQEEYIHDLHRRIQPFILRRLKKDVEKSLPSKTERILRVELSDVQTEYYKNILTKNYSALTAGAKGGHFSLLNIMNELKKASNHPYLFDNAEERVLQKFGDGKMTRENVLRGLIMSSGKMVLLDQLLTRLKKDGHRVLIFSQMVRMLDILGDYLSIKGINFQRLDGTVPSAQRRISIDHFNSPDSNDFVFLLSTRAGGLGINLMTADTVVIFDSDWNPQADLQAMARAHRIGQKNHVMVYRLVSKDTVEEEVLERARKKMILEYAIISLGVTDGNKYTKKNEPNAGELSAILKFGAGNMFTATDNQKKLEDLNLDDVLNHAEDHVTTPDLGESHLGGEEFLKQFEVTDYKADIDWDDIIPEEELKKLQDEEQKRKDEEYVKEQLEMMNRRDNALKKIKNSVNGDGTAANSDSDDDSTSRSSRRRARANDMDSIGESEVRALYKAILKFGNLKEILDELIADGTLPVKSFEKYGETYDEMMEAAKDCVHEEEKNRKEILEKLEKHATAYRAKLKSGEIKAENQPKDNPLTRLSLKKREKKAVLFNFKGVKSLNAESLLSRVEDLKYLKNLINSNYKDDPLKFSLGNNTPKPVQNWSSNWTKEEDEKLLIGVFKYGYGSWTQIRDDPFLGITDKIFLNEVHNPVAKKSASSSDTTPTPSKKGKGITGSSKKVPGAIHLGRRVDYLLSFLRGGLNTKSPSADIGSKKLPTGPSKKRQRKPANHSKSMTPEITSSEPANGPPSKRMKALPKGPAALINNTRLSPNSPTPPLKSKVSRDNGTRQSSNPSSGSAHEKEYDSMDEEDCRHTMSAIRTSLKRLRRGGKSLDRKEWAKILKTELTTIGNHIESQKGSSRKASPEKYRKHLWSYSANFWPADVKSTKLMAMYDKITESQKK
Sequence of Sialic acid-binding Ig-like lectin 9 (Homo sapiens) (Q9Y336 whole entry): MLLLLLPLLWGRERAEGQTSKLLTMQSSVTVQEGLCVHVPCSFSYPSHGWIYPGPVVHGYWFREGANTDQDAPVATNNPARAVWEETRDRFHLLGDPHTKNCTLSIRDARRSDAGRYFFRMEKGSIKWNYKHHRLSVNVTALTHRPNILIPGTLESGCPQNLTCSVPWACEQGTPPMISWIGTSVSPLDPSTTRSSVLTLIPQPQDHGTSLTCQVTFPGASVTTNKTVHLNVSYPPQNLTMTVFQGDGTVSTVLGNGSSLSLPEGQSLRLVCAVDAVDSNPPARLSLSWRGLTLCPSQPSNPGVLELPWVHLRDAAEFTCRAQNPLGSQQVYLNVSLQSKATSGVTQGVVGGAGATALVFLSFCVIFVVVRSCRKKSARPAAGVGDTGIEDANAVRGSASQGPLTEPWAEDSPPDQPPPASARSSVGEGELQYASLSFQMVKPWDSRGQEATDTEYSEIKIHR

In the case of `Cc1nn(C)c2c(NCc3cccnc3)nc(C3CC3)nc12`, the Percent Effect in [1] was -3.37%; in assay [2], 15.6%; in [3], 11.8%; in [4], 13.7%; in the assay with Trypanosoma cruzi, 5.61%; in assay [5] it was 24.8%. Also, the Percent Effect in assay [6] is 12.8%; in the assay listed under Homo sapiens, 12.8%; in assay [7] it was 1.07%; in assay [8], 13.6%; in assay [9] it was 0.869%.

In the case of `CC(c1ccc(Cl)cc1)N1CCN(CCS(C)(=O)=O)CC1` (stereo unspecified), the Percent Effect in assay [1] is -3.62%; in [2], 5.41%; in assay [3] it was 0.609%; in [4], 6.25%; in the assay with Trypanosoma cruzi, -0.579%; in assay [5], 3.81%. Moreover, the Percent Effect in assay [6] was 14%; in the assay filed under Homo sapiens, 10.3%; in assay [7] it was 3.7%; in assay [8] it was 14.6%; in [9] it was -5.14%.

For `Cc1cc(C)c2nc(CN3CCCC(c4cc[nH]n4)C3)cc(O)c2c1` (stereo unspecified), the Percent Effect in [1] was -1.83%; in assay [2], 0%; in assay [3], 3.31%; in assay [4], -3.01%; in the assay on Trypanosoma cruzi, -3.28%; in [5], 0%. Also, the Percent Effect in [6] was 8.62%; in the assay filed under Homo sapiens it was 23.3%; in [7], 3.7%; in [8] it was 14.6%; in assay [9], -5.03%.

In the case of `CC(C)Cc1cc(NC(=O)c2ccc[nH]2)n(C)n1`, the Percent Effect in [1] was -5.53%; in assay [2] it was 5.2%; in assay [3] it was 3.29%; in assay [4] it was 6.59%; in the assay on Trypanosoma cruzi, -5.24%; in assay [5] it was -5.34%. Further, the Percent Effect is -0.169% in [6]; 0.305% in the assay filed under Homo sapiens; 5.83% in assay [7]; 14.6% in assay [8]; -7.26% in [9].

As for `CC(O)CNC(=O)NCc1ccc(N2CCNC(=O)C2)cc1` (stereo unspecified), the Percent Effect in assay [1] is -3.56%; in assay [2] it was 20.8%; in assay [3], -9.88%; in assay [4] it was 10.6%; in the assay with Trypanosoma cruzi, 2.06%; in [5] it was -0.712%. Besides, the Percent Effect in [6] is 4.73%; in the assay filed under Homo sapiens, -4.97%; in assay [7], 11.7%; in [8], 21.9%; in assay [9], -11.2%.

Turning to `COc1cccc(CCC2CCCN(C(=O)C3=NN(C)C(=O)CC3)C2)c1` (stereo unspecified), the Percent Effect was -0.975% in assay [1]; -10.8% in [2]; -2.43% in assay [3]; -1.4% in assay [4]; -3.28% in the assay with Trypanosoma cruzi; 0.952% in assay [5]. Besides, the Percent Effect in assay [6] is 3.79%; in the assay listed under Homo sapiens, 6.9%; in assay [7] it was 3.7%; in assay [8], 4.88%; in assay [9] it was -1.44%.

`O=C(Nc1ccc(N2CCCC2)nc1)N1CCc2ccccc2C1`: the Percent Effect in assay [1] was -3.4%; in [2], 0%; in [3], -13.6%; in [4], 2.55%; in the assay with Trypanosoma cruzi it was -6.45%; in assay [5] it was 3.75%. The Percent Effect in assay [6] came out at 20.7%; in the assay listed under Homo sapiens it was 7.01%; in [7], 15.8%; in [8], 18.3%; in assay [9], 0.41%.

As to `C1CC(CN2CCO[C@H]3[C@H](OCC4CC4)CC[C@@H]32)CCO1`, the Percent Effect in assay [1] is -7.62%; in assay [2], 2.7%; in assay [3], -2.6%; in assay [4] it was -1.5%; in the assay on Trypanosoma cruzi it was -2.93%; in assay [5], 2.08%. In addition, the Percent Effect in assay [6] was 16.3%; in the assay listed under Homo sapiens, 7.72%; in [7], 5.94%; in assay [8] it was 3.66%; in [9] it was -1.93%.

For the molecule `O=C(N[C@@H]1CN(Cc2cccs2)[C@@H]2CCCO[C@@H]21)C1CC1`, the Percent Effect in [1] is 2.58%; in [2] it was 8%; in assay [3], 2.54%; in [4], 23.2%; in the assay on Trypanosoma cruzi, -7.34%; in [5] it was -53.6%. Also, the Percent Effect was 13.3% in assay [6]; 1.32% in the assay filed under Homo sapiens; 2.08% in assay [7]; 20% in [8]; -6.29% in [9].

For the molecule `Cc1cc(C2CCCN2C(=O)c2cc3c(s2)CCC3)on1` (stereo unspecified), the Percent Effect in assay [1] was -6.23%; in [2], 5.26%; in assay [3], 2.83%; in assay [4], 3.1%; with Trypanosoma cruzi, 6.58%; in assay [5], -1.92%. Moreover, the Percent Effect is 14.4% in assay [6]; -0.279% in the assay filed under Homo sapiens; 0.49% in assay [7]; 4.88% in assay [8]; -7.02% in [9].

For the molecule `Cc1noc(C)c1CCC(=O)NC(C)c1nnc2n1CCC2` (stereo unspecified), the Percent Effect in assay [1] was -2.15%; in assay [2] it was 16.2%; in assay [3], 5.84%; in [4], 17.7%; in the assay on Trypanosoma cruzi, 6.35%; in assay [5], 5.71%. Further, the Percent Effect is 5.24% in [6]; 3.14% in the assay filed under Homo sapiens; 2.15% in [7]; 13.6% in assay [8]; -4.65% in [9].
